Here are results for 35 molecules from PubChem BioAssay AID2013 (Sanford-Burnham Center for Chemical Genomics, 2009).

Hit rate of the full screen: of about 290,000 compounds, about 370 (0.13%) were called active. This is one part of a sample in which actives are shown more often than they occur. Measured potencies and affinities stand elsewhere. Values without a mark were called inactive.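 Rule for the calls: active = spots per cell inhibited over 60%, with over 100 cells counted and total cytoplasm intensity under 500,000; inconclusive = wells with under 100 cells, flagged as likely toxic; inactive = the rest.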

G-protein coupled receptor 55 (Homo sapiens), sequence (Q9Y2T6 whole entry, looked up): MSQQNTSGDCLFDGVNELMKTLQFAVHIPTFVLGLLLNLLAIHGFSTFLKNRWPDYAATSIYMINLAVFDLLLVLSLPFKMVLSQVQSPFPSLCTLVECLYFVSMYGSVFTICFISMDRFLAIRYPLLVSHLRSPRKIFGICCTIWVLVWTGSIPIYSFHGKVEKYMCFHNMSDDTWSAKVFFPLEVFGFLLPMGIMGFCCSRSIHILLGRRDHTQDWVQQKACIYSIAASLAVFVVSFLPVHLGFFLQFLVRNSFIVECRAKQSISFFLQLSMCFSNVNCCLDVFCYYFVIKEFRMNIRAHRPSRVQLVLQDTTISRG

The assay has as its target G-protein coupled receptor 55 (Homo sapiens) (UniProt Q9Y2T6). As to the kind of experiment: inhibition of LPI-stimulated GPR55 beta-arrestin translocation – imaging, U2OS, beta-arrestin-GFP, LPI agonist, primary screen (AID 2013).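 Note: U2OS cells stably carrying GPR55 and arrestin-GFP stimulated by 5 µM LPI near EC80; imaged beta-arrestin-GFP aggregate spots per cell after agonist stimulation; plate controls were LPI-stimulated DMSO wells for no effect and DMSO wells without LPI for full effect.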 Particulars: LPI antagonism, at 10 µM, stronger effect = higher value.
On to `CCCc1nc2ccccc2c(=O)n1-c1ccc(OC)cc1`, for which the inhibition – broadly, the relative decrease from the control value, in per cent – is 12.2%.
Take `CC12CCC3C(CC=C4CC(O)CCC43C)C1C/C(=C\c1ccccc1F)C2=O` (stereo not given): the inhibition is 1.4%.
In the case of `Cc1cccc(-n2c(O)c(/C=C/C=Nc3ccccc3)c(=O)[nH]c2=O)c1`, the inhibition is 0.7%.
The result for `CCn1nc(-c2ccccc2)nc2c(=O)n(C)c(=O)nc1-2` reads 18.7%.
In the case of `O=C1NC(=O)N(CCc2ccc(F)cc2)C(=O)/C1=C/c1cccs1`, the inhibition was 84.1%.
Take `COC(=O)C1=Nc2ccccc2/C1=C\c1c(O)n(-c2ccc(Br)cc2)c(=O)[nH]c1=O`: the inhibition is 0.3%.
For the molecule `CN1CCN(c2nc(N(C)C)oc(=O)c2C#N)CC1`, the inhibition is 2.9%.
The value for `COc1ccccc1-n1c(-c2ccccc2)nc2ccccc2c1=O` was -1.7%.
Turning to `O=c1[nH]c(=O)n(-c2cccc(F)c2)c(O)c1/C=C1\C=Nc2ccccc21`, the inhibition was 8.8%.
`C/C(=N\Nc1ccccc1)c1c(O)[nH]c(=O)[nH]c1=O`: the inhibition is -0.7%.
For `Oc1ccc(C(=C(Cl)Cl)c2ccc(O)cc2)cc1`, the inhibition is 94.8% (active).
The result for `CC1=Nc2ccccc2/C1=C/c1c(O)n(C)c(=O)[nH]c1=O` reads 1.1%.
The result for `O=C(O)c1cccc2c1NC(C(=O)O)C1CC(Sc3ccccc3[N+](=O)[O-])C(Cl)C21` (stereo not given) reads 17.5%.
As to `O=c1[nH]c(=O)n(-c2ccccc2)c(O)c1/C=C1/C(c2ccccc2)=Nc2ccccc21`, the inhibition was 68.8% (active).
The value for `Cc1ccc2c(c1Cl)NC(C(=O)O)C1CC(Sc3ccccc3[N+](=O)[O-])C(Cl)C21` (stereo not given) was 70.4% (active); that for `Cc1cccc(-n2c(O)c(/C=C3/C(c4ccccc4)=Nc4ccccc43)c(=O)[nH]c2=O)c1` was 74.4% (active); that for `O=S(=O)(c1ccc(O)cc1)c1ccc(O)cc1` was 11%.
The value for `O=C1NC(=O)N(Cc2ccccc2)C(=O)/C1=C\c1ccco1` was 22.2%; that for `C#C[C@@]1(O)CCC2C3CCC4=C/C(=N/OCC(=O)NC(C(=O)NC(CC(C)C)C(=O)O)C(C)C)CC[C@]4(C)C3CC[C@@]21C` (stereo not given in full) was 13.1%; that for `CCOC(=O)C(O)(c1ccc(N(CC)C(=O)COc2ccccc2)cc1)C(F)(F)F` (stereo not given) was 7.2%.
The value for `CCc1cc(=O)oc2cc(OCC(=O)N3C[C@H]4C[C@@H](C3)c3cccc(=O)n3C4)c(Cl)cc12` was -10.3%; that for `Cc1nc2c(=O)n(C)c(=O)nc-2n(C)n1` was 23.5%.
Regarding `O=S(=O)(NC1CCCC1)OCC(Cl)(Cl)Cl`, the inhibition was 0.6%.
As for `CN(Cc1ccccc1)C(=O)CN1CCCC1=O`, the inhibition is -7.6%.
`Cc1cc(OCC(=O)N[C@@H](Cc2ccccc2)C(=O)O)c2c3c(c(=O)oc2c1)CCC3`: the inhibition is 1.6%.
For the molecule `C=CCOc1ccc(CC2C(=O)N(C)C(=O)N(C)C2=O)cc1`, the inhibition is 11.7%.
Consider `Cc1ccccc1-n1c(O)c(/C=C2/C(c3ccccc3)=Nc3ccccc32)c(=O)[nH]c1=O`, for which the inhibition was 83% (active).
As for `O=c1[nH]c(=O)n(-c2ccccc2F)c(O)c1/C=C1\C=Nc2ccccc21`, the inhibition was 21.1%.
The result for `CCOC(=O)c1cc(C(O)(C(=O)OC)C(F)(F)F)c(/N=C/N(C)C)o1` (stereo not given) reads 14.3%; that for `O=C1NC(=O)N(CCc2ccc(F)cc2)C(=O)/C1=C/c1ccco1`, 95.4% (active); that for `CC(=O)c1ccc2c(c1)C1C(Cl)C(Sc3ccccc3[N+](=O)[O-])CC1C(C(=O)O)N2` (stereo not given), 21.4%.
Turning to `Cc1cc(C)nc(-n2c(C)nc3cc(Cl)ccc3c2=O)c1`, the inhibition was 14.5%.
The value for `NNP(=O)(CC(=O)c1ccccc1)c1ccccc1` (stereo not given) was -7%; that for `Cn1ncnc2c(=O)n(C)c(=O)nc1-2` was 79.3% (active).
With `COC(=O)C1=Nc2ccccc2/C1=C\c1c(O)n(-c2ccc(OC)cc2)c(=O)[nH]c1=O`, the inhibition was -7.2%.
